Compound activity as filed in PubChem BioAssay.
FBW7 act: human FBW7 E3 ligase activation, primary screen; 650,000 tested, 0.13% active; AlphaScreen FBW7–phospho-cyclin E peptide binding, activator screen; normalized activity (activation), % at 26.1 µM; AID 1259310; in the data active = normalized activity above about 1.9%;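 also: purified mutant Fbw7 with reduced substrate affinity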
Target sequence (Q969H0 whole entry, looked up): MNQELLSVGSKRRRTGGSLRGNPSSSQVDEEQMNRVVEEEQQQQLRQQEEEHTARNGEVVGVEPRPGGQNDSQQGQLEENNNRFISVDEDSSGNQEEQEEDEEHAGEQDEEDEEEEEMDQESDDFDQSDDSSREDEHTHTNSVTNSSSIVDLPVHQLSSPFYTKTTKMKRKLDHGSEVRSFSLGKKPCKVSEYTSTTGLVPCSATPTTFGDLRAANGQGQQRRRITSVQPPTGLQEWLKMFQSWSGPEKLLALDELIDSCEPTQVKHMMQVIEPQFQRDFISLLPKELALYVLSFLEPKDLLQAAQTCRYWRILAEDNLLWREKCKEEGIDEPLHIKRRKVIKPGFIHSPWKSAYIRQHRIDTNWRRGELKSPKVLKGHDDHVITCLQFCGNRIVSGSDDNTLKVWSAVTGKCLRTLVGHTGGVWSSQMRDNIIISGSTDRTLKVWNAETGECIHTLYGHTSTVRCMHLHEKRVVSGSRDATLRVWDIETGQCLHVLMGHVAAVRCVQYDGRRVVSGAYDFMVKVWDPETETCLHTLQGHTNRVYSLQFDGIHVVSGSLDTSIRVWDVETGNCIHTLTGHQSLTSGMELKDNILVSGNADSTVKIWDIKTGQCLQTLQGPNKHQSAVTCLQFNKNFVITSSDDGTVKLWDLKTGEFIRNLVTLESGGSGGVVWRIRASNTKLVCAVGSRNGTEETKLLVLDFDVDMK
MITF inh: human MITF inhibition, primary screen; O75030; AlphaScreen MITF homodimerization, bead proximity signal; inhibition, % at 2.6 µM; 650,000 tested, 0.91% active; in the data active = inhibition above about 50%
TEAD-YAP inh: TEAD-YAP interaction inhibition; HEK-TIYL cells, TEAD-Gal4/YAP UAS-luciferase luminescence; inhibition, % at 9.12 µM; 640,000 tested, 1.4% active; AID 1259422; in the data active = inhibition above about 32%
GPR151 ag: activates the human receptor GPR151 | Q8TDV0 | PathHunter beta-arrestin GPR151 cells, luminescence | activation, % at 11.2 µM | 650,000 tested, 1% active | AID 1508602; in the data active = activation above about 4.9%
GPR151 conf act: human GPR151 activation, confirmation screen. activation, % at 11.2 µM. GPR151 PathHunter beta-arrestin cells, luminescence, 90 min; % of EA-reagent control over plate median. shares compounds with GPR151 ag. 6,700 tested, under 10 active;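 active = mean percent activation across replicates above the confirmation screen cutoff of 4.91%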
GPR119 counter: counter-screen for GPR151 activators: effect on human GPR119 | shares compounds with GPR151 ag | GPR119 PathHunter beta-arrestin cells, luminescence, 90 min; 0 = compound-well median, 100 = enzyme-acceptor control | activation, % at 11.2 µM | 6,700 tested, 0.3% active | AID 1508611;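 active = mean percent activation in the counterscreen above 29.09%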;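 also: counterscreen on off-target GPR119 to flag nonselective hits from the GPR151 activator screen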
A number is an active result; i = inactive; nt = no result shown. This is a sample that favours compounds with a hit; in the whole collection about 3.4% have one here.

SMILES	FBW7 act	MITF inh	TEAD-YAP inh	GPR151 ag	GPR151 conf act	GPR119 counter
CCc1nnc(NC(=O)CN2CCC(O)(c3ccccc3OC)CC2)s1	i	i	i	6.5	i	i
COc1ccc(C[C@@H]2NC(=O)[C@H]3CN(C(=O)c4cc(Cl)cc(Cl)c4)CCN3C2=O)cc1	i	i	i	7.4	i	i
CC(=O)CCN1C(=O)C(=O)c2cc(Br)ccc21	i	i	i	i	nt	nt
COCCn1c(SCC(=O)N2CC(=O)Nc3ccccc32)nnc1-c1ccoc1C	i	i	i	7.6	i	i
CC(Cl)C(=O)N(Cc1ccccc1)Cc1ccccc1 (stereo not given)	i	i	i	5.1	i	i
CCCCNC(=O)CN1C(=O)C2CCCN2c2ncc(Cl)cc21 (stereo not given)	i	i	i	i	nt	nt
CC(=O)c1cccc(S(=O)(=O)NCC(c2ccco2)N2CCCCC2)c1 (stereo not given)	i	i	i	7.0	i	i
CCCCCC1C/C(=N/OC(C)=O)C=C(C)C1C(=O)OC (stereo not given)	i	i	i	7.3	i	i
CC(=O)N1CCN(Cc2ccc3c(c2)CN(Cc2ccccc2Cl)CCO3)CC1	i	i	i	i	nt	nt
COc1ccc2cc(S(=O)(=O)NCc3ccccc3)ccc2c1	i	i	i	i	nt	nt
Cc1cc(N2CCN(C(=O)c3ccc(Cl)cc3Cl)CC2)c(F)cc1[N+](=O)[O-]	i	i	i	6.8	i	i
Cc1cc(NCc2ccccc2)nc(NCCN2CCOCC2)n1	i	i	i	6.0	i	i
C=CCNC(=O)CN1CCC(O)(c2cccnc2)CC1	i	i	i	6.2	i	i
CN1C=C/C(=C/c2cccc[n+]2C)c2ccccc21	i	i	i	i	nt	nt
CNC(=S)N1CCC(C(=O)NC(c2cccc(OC)c2)c2ccccn2)CC1 (stereo not given)	i	i	i	6.9	i	i
Cc1ccc(-c2cc3nccc(C4CCNCC4)n3n2)cc1	i	i	i	i	nt	nt
COc1ccc(CC(=O)Nc2ccc(Oc3ccc4c(c3)C(=O)NC4=O)cc2)cc1	i	i	i	i	nt	nt
COCCNc1nc(SCC(=O)NCCc2ccc(S(N)(=O)=O)cc2)nc2ccccc12	i	i	i	4.9	i	i
CCOc1ccc(NC(=O)C2C3C=CC4(O3)C2C(=O)N(C2CCCCCCC2)C4C(=O)NC2CCCCC2C)cc1 (stereo not given)	i	i	i	i	nt	nt
O=C(NC(=S)Nc1ccc(-c2nc3ccccc3o2)cc1)c1cncc(Br)c1	i	i	i	6.1	i	i
COC(=O)c1c(NC(=O)C=C(C)C)sc2c1CCC(C)C2 (stereo not given)	i	i	i	i	nt	nt
CCOc1ccc(-n2c(C)nc3cc(C(=O)NCc4ccc(C)cc4)ccc32)cc1	i	i	i	5.3	i	i
CCOC(=O)C1=C(C)N=c2s/c(=C\c3cccc(OCc4ccccc4)c3)c(=O)n2C1c1ccc(OCC)c(OCC)c1 (stereo not given)	i	i	i	i	nt	nt
Cc1ccc(C2C3=C(CC(C)(C)CC3=O)Nc3n[nH]c(C)c32)cc1 (stereo not given)	i	i	i	8.4	i	i
Cc1c(C(=O)Nc2nc3ccccc3s2)sc2ncn(CC(=O)N3CC(C)CC(C)C3)c(=O)c12 (stereo not given)	i	i	i	i	nt	nt
SMILES	FBW7 act	MITF inh	TEAD-YAP inh	GPR151 ag	GPR151 conf act	GPR119 counter
Cc1nc2nc(CNC(=O)OC(C)(C)C)nn2c(C)c1CCC(=O)O	i	i	i	i	nt	nt
CC(C)Nc1ncnc2c1c(-c1ccccc1)cn2-c1ccc(Br)cc1	i	i	i	5.4	i	i
O=C(O)c1cc(Cl)cc(Cl)c1OC(F)F	i	i	i	i	nt	nt
CNS(=O)(=O)c1cccc(C(=O)OCc2cc(C(C)=O)ccc2OC)c1	i	i	i	5.0	i	i
Nc1ccc2oc(-c3cccc(Br)c3)nc2c1	i	i	i	i	nt	nt
CC(C)c1ccc(OCC(=O)O/N=C(\N)c2cccc([N+](=O)[O-])c2)cc1	i	i	i	16	i	i
O=C(CN1C(=O)CC(c2ccco2)Sc2ccccc21)Nc1ccc(F)cc1F (stereo not given)	i	i	i	7.5	i	i
COc1ccccc1C(=O)Nc1ccc2oc(-c3ccc(C(C)(C)C)cc3)nc2c1	i	i	i	6.2	i	i
CCOCCn1c(=NC(=O)c2ccco2)sc2cc(C)ccc21	i	i	i	5.8	i	i
Fc1cccc(-c2cnc3c(Nc4ccc5[nH]ccc5c4)nccn23)c1	i	i	i	i	nt	nt
CCn1c(N2CCC(C(=O)NCCO)CC2)nc2ccccc21	i	i	i	i	nt	nt
Cc1cccc(NC(=O)c2ccc(NCCc3ccccc3)c([N+](=O)[O-])c2)c1	i	i	i	6.6	i	i
COc1cccc(N2CC(C(=O)NCCc3ccsc3)CC2=O)c1 (stereo not given)	i	i	i	5.5	i	i
Cc1ccc(S(=O)(=O)N(CC(N)=O)c2cccc([N+](=O)[O-])c2)cc1	i	i	i	8.4	i	i
Cc1cc(C)cc(OCC(=O)Nc2ccccn2)c1	i	i	i	i	nt	nt
CC(C)CC(=O)NC(c1ccc2c(c1)OCO2)c1c(O)ccc2ccccc12 (stereo not given)	i	i	i	5.2	i	i
CN(C)CCNC(=O)C(=O)Nc1ccccc1	i	i	i	8.4	i	i
COc1cccc(-c2ccc(NC(=O)C3CCCN(C(=O)CSC)C3)cc2)c1 (stereo not given)	i	i	i	i	nt	nt
CN1CCN(c2ccc([N+](=O)[O-])cc2C(=O)N2CCCCC2)CC1	i	i	i	i	nt	nt
CC(=O)N1CCN(Cc2cccc(F)c2)CC1	i	i	i	5.4	i	i
NNS(=O)(=O)c1ccc(N2CCCC2=O)cc1	i	i	i	i	nt	nt
COc1ccc(COCC(O)CN2CCN(C(C)=O)CC2)cc1 (stereo not given)	i	i	i	i	nt	nt
CCOc1ccc(NC(=O)CC2(c3ccc(OC)cc3)C(=O)c3ccccc3C2=O)cc1	i	i	i	5.4	i	i
O=S(=O)(c1ccc(NC(=S)N/N=C/c2ccc(O)c(O)c2)cc1)N1CCOCC1	i	i	i	i	nt	nt
O=C(Nc1c[nH]c(=O)[nH]c1=O)c1ccc(N2C(=O)C3C4C=CC(C4)C3C2=O)cc1 (stereo not given)	i	i	i	6.7	i	i
CCOC(=O)CCC(=O)Nc1cccc2c(NC(=O)CCC(=O)OCC)cccc12	i	i	i	i	nt	nt
O=C(Nc1ccc([N+](=O)[O-])cc1)c1ccc2c(c1)C1C=CCC1C(c1ccc(Cl)cc1)N2 (stereo not given)	i	i	i	i	nt	nt
O=C(Cn1c(=S)[nH]c2ccccc2c1=O)NCCCN1CCOCC1	i	i	i	i	nt	nt
